Results taken from PubChem BioAssay.

Target: Concanavalin-A (Canavalia ensiformis) (UniProt P02866)
Assay: compounds binding concanavalin A lectin – biochemical, small-molecule microarray, Alexa647 label, 635 nm, artefact control for SMM control protein annotation, primary screen (AID 1127);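 also: z combines 667 nm emission intensity with signal-to-noise across three replicate slides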
Conditions: ConA-A647 binding fluorescence, higher = more signal

Chain of Concanavalin-A (Canavalia ensiformis) (P02866 whole entry, looked up): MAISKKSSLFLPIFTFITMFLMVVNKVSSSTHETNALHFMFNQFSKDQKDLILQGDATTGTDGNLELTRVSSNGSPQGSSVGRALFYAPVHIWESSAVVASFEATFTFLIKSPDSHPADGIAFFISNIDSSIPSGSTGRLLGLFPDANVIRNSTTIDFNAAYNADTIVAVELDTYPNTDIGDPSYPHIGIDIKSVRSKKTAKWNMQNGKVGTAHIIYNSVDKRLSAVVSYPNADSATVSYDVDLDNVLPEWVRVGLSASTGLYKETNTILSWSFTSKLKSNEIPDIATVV

**Q.** `C[C@@H]1NC(=O)[C@@H](Cc2ccccc2)NC(=O)[C@@]23C(=O)N[C@@H](Cc4ccccc4)C2[C@H](C)[C@@]2(C)O[C@H]2C3/C=C/C/C=C\CNC1=O` (stereo not given in full) was tested. Which composite z-score did it give?
**A.** -0.447

**Q.** How did the composite z-score turn out when `COc1cccc(C)c1NC(=O)O[C@H]1[C@H](OC(=O)Nc2ccc3c(c2)OCO3)[C@@H](OC(=O)Nc2ccc3c(c2)OCO3)[C@@H](OC)O[C@@H]1CO` was run?
**A.** 0.66

**Q.** Which composite z-score does the source give for `C=C(COC)/C(=C/C[C@H](OC(=O)c1ccncc1)c1ccc(CO)o1)c1cnc2ccccc2c1` here?
**A.** 1.08

**Q.** For `CC(C)=C1C(=O)C(c2ccccc2)=C2CN3C(=O)N(CCc4ccccc4)C(=O)[C@]3(Cc3ccc(C(F)(F)F)cc3)[C@H]21`, which composite z-score is on record?
**A.** -0.47

**Q.** How did the composite z-score turn out when `CCCCNC(=O)c1ccc(C#CC(C)(C)C)c(OC(C)=O)c1` was run?
**A.** 0.744

**Q.** With `C=CCC(OC(C)=O)[C@@H]1[C@@H](N(Cc2cccc3ccccc23)C(=O)Cc2ccc(OC)cc2)c2cc(OCCCO)ccc2N1C(=O)c1ccc(-c2ccccc2)cc1` (stereo not given in full) as the compound, how does the composite z-score read?
**A.** -0.285

**Q.** For `COc1cc(NN2C(C(O)c3ccc(N(C)C)cc3)C=CC3C(=O)N(c4ccccc4)C(=O)C32)cc(OC)c1OC` (stereo not given), which composite z-score is on record?
**A.** 0.0693

**Q.** How did the composite z-score turn out when `CCCC[C@@H](O)C1=C(COC)C[C@H]2C(=O)N(C)C(=O)[C@H]2[C@H]1CO` was run?
**A.** 0.256

**Q.** How did the composite z-score turn out when `CC1CC/C=C\[C@H]2OC34C=CCN(c5ccc6ccccc6c5)C(=O)[C@H]3N(CCCO)C(=O)[C@@H]4C2C(=O)O1` (stereo not given in full) was run?
**A.** -0.71

**Q.** With `CC(C)C(CO)N1C(=O)[C@@H]2[C@H]3C(=O)OCC=C[C@H]3OC23C=CCN(c2ccc(Cl)cc2)C(=O)[C@@H]13` (stereo not given in full) as the compound, how does the composite z-score read?
**A.** -0.842

**Q.** How did the composite z-score turn out when `CCCN1C(=O)[C@@]2(Cc3ccccc31)N=C(c1ccc(OCCCO)cc1)O[C@H]2c1ccccc1` was run?
**A.** 1.13

**Q.** How did the composite z-score turn out when `O=C(O)[C@@H]1[C@@H]2C(=O)N(c3ccccc3)C(=O)[C@@H]2C[C@@H]1Sc1ccccc1` was run?
**A.** -0.607

**Q.** `COCCOC(=O)N1C(=O)[C@@]2(c3cc(C#CCNC(N)=O)ccc31)[C@H](C(N)=O)[C@H]1C(=O)O[C@H](c3ccccc3)[C@H](c3ccccc3)N1[C@@H]2c1ccccc1OCCO` was tested. Which composite z-score did it give?
**A.** 1.06

**Q.** `COC(=O)[C@@]1(Cc2ccc(OC)cc2)[C@H]2c3cc(C(=O)N4CCCC4)n(CCO)c3C[C@H]2CN1C(=O)c1ccccc1` was tested. Which composite z-score did it give?
**A.** 0.716

**Q.** For `C[N+](C)(C)CCCCCCNC(=O)[C@@H]1C[C@@H]2C(=O)N3CCC[C@H]3C(=O)N2[C@@H]1c1ccc(O)cc1`, which composite z-score is on record?
**A.** 0.818

**Q.** `O=C1O[C@@H](c2ccccc2)[C@@H](c2ccccc2)N2[C@@H](c3ccc(O)cc3)[C@]3(C(=O)Nc4ccc(C#CCCO)cc43)[C@@H](C(=O)N3CCN(c4ncccn4)CC3)[C@H]12` was tested. Which composite z-score did it give?
**A.** 1.12

**Q.** `CC(C)c1ccc(NN2C(C(O)c3ccc(F)cc3)C=CC3C(=O)N(c4ccccc4)C(=O)C32)cc1` (stereo not given) was tested. Which composite z-score did it give?
**A.** 1.1

**Q.** For `C[N+](C)(C)CCCC[C@@H]1NC(=O)[C@@H]2C[C@H](C(=O)NCCCCCCN)[C@H](c3cccc(OCCO)c3)N2C1=O`, which composite z-score is on record?
**A.** 1.12

**Q.** With `Cc1ccc(S[C@]2(C(=O)NCC(F)(F)F)CC(=O)N(Cc3cc(C(F)(F)F)cc(C(F)(F)F)c3)[C@@H]2c2ccc(CO)cc2I)cc1` as the compound, how does the composite z-score read?
**A.** -0.41

**Q.** With `C=C[C@H]1C(C(=O)OCC)=CC[C@@H](c2ccccc2)N1S(=O)(=O)c1ccc(C)cc1` as the compound, how does the composite z-score read?
**A.** 0.789

**Q.** How did the composite z-score turn out when `CCCCN1CC=CC23O[C@@H]4/C=C\CCCOC(=O)C4[C@H]2C(=O)N(CCO)[C@@H]3C1=O` (stereo not given in full) was run?
**A.** -0.557

**Q.** `CCCCN1CC=CC23O[C@@H]4/C=C\CCC(C)OC(=O)C4[C@H]2C(=O)N(CCCO)[C@@H]3C1=O` (stereo not given in full) was tested. Which composite z-score did it give?
**A.** 0.12

**Q.** How did the composite z-score turn out when `O=C(NCc1ccc(F)cc1)[C@H]1C[C@H]2C(=O)NCC(=O)N2[C@H]1c1ccc(O)cc1` was run?
**A.** 0.8

**Q.** With `CCOC(=O)C[C@H]1[C@H](OC(=O)Cc2ccc3c(c2)OCO3)[C@@H](NC(=O)c2ccc3ccccc3n2)c2cc(OCCCO)ccc2N1C(=O)c1ccccc1` as the compound, how does the composite z-score read?
**A.** 0.321

**Q.** `COc1cc2c(cc1O)C(C1CC1)N(C)CC2` (stereo not given) was tested. Which composite z-score did it give?
**A.** -1.91

**Q.** `COC(=O)C1=CC(CCCO)=CC(c2cccs2)N(Cc2cccc(OC(F)(F)F)c2)C=C1C(=O)OC` (stereo not given) was tested. Which composite z-score did it give?
**A.** 1.13

**Q.** For `COCCCNC(=O)[C@@]1(Sc2ccc(C)cc2)CC(=O)N(C2Cc3ccccc3C2)[C@@H]1c1ccc(CO)cc1`, which composite z-score is on record?
**A.** 0.163

**Q.** `CN(C)c1ccc(C(O)C2C=CC3C(=O)NC(=O)C3N2Nc2ccccn2)cc1` (stereo not given) was tested. Which composite z-score did it give?
**A.** 0.372

**Q.** For `COc1ccccc1CN1C(=O)c2ccccc2[C@](Cc2ccccc2I)(C(=O)O)[C@@H]1c1ccc(CO)cc1`, which composite z-score is on record?
**A.** 1.18

**Q.** `CC(C)N1CC=CC23O[C@@H]4C=CCCOC(=O)C4[C@H]2C(=O)N(CCCO)[C@@H]3C1=O` (stereo not given in full) was tested. Which composite z-score did it give?
**A.** -0.0639

**Q.** How did the composite z-score turn out when `COc1ccc(C(=O)Nc2ccc(CN3C(=O)[C@]4(O[C@H](CC(=O)N5Cc6ccccc6C[C@H]5CO)[C@@H]([Si](C)(C)c5ccc(OC)cc5)[C@@H]4C)c4ccccc43)cc2)cc1` was run?
**A.** 0.67

**Q.** Which composite z-score does the source give for `Cn1cccc1C(O)C1C=CC2C(=O)N(c3ccccc3)C(=O)C2N1Nc1ccccc1` (stereo not given) here?
**A.** 1.19

**Q.** `CCOC(=O)C[C@H]1[C@H](OC(=O)c2cc3ccccc3oc2=O)[C@@H](NC(=O)CC(C)C)c2cc(OCCCO)ccc2N1C(=O)c1ccc2ccccc2n1` was tested. Which composite z-score did it give?
**A.** 0.625

**Q.** Which composite z-score does the source give for `CC[C@@H]1C=C(C(=O)O)[C@H](c2ccccc2)N1S(=O)(=O)c1ccc(C)cc1` here?
**A.** 1.12

**Q.** For `C=CC[C@@H](OC(=O)Nc1ccc(SC)cc1)c1ccc(O)c(F)c1`, which composite z-score is on record?
**A.** -0.0538
